Experiment [1] concerns the target Serine/threonine-protein kinase pim-2 (Homo sapiens) (UniProt Q9P1W9). Particulars: at 1 µM.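 Further: each value is a mean of the inhibition measurements against the kinase.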
The target of experiment [2] is Serine/threonine-protein kinase pim-3 (Homo sapiens) (UniProt Q86V86). Particulars: at 0.1 µM.
The target is the same in experiment [3]. Conditions: at 1 µM.
In experiment [4] the target is T1, MAP kinase-activated protein kinase 5 (Homo sapiens) (UniProt Q8IW41).
T1 sequence (whole entry): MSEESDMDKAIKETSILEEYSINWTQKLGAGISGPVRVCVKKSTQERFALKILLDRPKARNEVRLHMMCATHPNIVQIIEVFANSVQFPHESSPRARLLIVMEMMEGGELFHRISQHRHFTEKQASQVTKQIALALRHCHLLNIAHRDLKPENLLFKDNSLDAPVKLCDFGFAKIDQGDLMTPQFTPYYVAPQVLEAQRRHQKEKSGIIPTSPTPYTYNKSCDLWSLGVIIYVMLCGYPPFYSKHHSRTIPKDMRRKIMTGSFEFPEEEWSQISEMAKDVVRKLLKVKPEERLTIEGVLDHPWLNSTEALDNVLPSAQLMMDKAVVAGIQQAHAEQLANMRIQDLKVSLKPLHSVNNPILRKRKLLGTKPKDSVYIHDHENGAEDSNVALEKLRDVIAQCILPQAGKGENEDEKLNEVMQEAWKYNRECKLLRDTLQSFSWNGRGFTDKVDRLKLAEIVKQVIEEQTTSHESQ
Conditions: at 0.1 µM.

The target in experiment [5] is T1, MAP kinase-activated protein kinase 5 (Homo sapiens). Conditions: at 1 µM.
Experiment [6] has as its target Serine/threonine-protein kinase SIK1 (Homo sapiens) (UniProt P57059). Particulars: at 0.1 µM.
For experiment [7] the target is unchanged. Conditions: at 1 µM.
In experiment [8] the target is Serine/threonine-protein kinase SIK2 (Homo sapiens) (UniProt Q9H0K1). Particulars: at 0.1 µM.
Chain of Serine/threonine-protein kinase SIK2 (Homo sapiens) (Q9H0K1 whole entry, looked up): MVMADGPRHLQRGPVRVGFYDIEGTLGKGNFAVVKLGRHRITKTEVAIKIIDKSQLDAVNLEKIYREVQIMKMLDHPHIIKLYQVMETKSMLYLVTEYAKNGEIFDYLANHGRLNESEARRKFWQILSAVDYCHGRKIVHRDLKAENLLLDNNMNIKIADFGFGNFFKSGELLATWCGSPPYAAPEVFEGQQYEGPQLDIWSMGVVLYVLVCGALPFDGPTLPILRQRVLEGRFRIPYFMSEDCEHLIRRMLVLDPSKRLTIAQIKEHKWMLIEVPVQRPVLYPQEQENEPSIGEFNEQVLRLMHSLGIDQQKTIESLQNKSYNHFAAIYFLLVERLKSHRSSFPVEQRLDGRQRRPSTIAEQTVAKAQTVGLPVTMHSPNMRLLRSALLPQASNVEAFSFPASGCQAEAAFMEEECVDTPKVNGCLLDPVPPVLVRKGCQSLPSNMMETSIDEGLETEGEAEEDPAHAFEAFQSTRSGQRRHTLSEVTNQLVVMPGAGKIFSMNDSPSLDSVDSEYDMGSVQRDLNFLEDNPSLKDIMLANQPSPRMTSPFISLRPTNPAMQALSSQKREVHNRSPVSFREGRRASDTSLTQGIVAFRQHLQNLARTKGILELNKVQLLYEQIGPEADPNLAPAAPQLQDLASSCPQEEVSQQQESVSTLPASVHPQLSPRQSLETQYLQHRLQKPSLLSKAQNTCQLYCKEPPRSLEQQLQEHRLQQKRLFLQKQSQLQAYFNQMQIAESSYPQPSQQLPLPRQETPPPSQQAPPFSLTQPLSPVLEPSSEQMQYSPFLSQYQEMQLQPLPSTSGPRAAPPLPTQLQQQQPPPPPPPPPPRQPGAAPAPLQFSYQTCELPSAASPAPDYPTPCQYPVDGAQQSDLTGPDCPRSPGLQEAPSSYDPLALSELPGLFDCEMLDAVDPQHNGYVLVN
Experiment [9] has the same target. Conditions: at 1 µM.
Experiment [10] addresses T2, Serine/threonine-protein kinase TBK1 (Homo sapiens) (UniProt Q9UHD2).
T2 sequence (whole entry): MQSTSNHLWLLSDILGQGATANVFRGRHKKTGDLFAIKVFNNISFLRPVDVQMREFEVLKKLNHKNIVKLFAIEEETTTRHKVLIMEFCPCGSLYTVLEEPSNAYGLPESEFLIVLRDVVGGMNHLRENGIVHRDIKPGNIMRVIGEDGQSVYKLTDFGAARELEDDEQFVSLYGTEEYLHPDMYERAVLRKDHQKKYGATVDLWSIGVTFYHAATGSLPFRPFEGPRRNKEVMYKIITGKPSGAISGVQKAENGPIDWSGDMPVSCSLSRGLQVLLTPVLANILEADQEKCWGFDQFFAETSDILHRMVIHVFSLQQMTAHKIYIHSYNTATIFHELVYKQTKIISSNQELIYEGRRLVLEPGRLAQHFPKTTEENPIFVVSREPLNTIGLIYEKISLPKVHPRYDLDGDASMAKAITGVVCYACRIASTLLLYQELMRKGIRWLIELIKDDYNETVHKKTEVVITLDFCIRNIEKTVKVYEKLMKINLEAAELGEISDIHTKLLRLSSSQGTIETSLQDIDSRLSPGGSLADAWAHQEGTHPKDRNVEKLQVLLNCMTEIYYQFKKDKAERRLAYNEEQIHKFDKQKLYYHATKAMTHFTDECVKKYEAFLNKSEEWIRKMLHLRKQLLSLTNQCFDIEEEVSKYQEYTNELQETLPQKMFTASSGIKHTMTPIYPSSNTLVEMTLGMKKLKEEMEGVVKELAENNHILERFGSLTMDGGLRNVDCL
Particulars: at 0.1 µM.

Experiment [11] concerns the target T2, Serine/threonine-protein kinase TBK1 (Homo sapiens). Conditions: at 1 µM.
Experiment [12] has as its target T3, Testis-specific serine/threonine-protein kinase 1 (Homo sapiens) (UniProt Q9BXA7).
T3 sequence (whole entry): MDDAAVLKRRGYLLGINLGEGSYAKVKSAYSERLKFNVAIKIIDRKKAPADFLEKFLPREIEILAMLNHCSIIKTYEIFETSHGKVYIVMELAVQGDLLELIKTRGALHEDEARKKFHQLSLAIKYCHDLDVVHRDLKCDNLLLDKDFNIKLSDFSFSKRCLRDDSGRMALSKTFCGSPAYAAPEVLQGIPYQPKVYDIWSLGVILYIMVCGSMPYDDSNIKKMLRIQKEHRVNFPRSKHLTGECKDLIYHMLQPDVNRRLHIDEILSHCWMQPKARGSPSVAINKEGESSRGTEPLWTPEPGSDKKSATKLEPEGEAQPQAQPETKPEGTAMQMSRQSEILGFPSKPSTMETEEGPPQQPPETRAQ
Particulars: at 0.1 µM.

The target in experiment [13] is T3, Testis-specific serine/threonine-protein kinase 1 (Homo sapiens). Conditions: at 1 µM.
Experiment [14] addresses T4, Testis-specific serine/threonine-protein kinase 2 (Homo sapiens) (UniProt Q96PF2).
T4 sequence (whole entry): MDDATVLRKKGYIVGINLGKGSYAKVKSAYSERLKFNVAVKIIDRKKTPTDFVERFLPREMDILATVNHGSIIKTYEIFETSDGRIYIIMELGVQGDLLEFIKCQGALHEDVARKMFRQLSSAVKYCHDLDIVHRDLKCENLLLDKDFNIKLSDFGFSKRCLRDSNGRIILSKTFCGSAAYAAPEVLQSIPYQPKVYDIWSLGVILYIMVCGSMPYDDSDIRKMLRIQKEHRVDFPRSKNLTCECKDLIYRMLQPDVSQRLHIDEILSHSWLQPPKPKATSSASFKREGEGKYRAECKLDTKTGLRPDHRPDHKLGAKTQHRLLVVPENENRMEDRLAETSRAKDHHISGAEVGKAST
Particulars: at 0.1 µM.

Experiment [15] addresses T4, Testis-specific serine/threonine-protein kinase 2 (Homo sapiens). Conditions: at 1 µM.
Experiment [16] concerns the target Casein kinase I isoform alpha (Homo sapiens) (UniProt P48729). Conditions: at 0.1 µM.
The target is the same in experiment [17]. Particulars: at 1 µM.
For experiment [18], the target named is Casein kinase I isoform gamma-1 (Homo sapiens) (UniProt Q9HCP0). Conditions: at 0.1 µM.
Chain of Casein kinase I isoform gamma-1 (Homo sapiens) (Q9HCP0 whole entry, looked up, canonical isoform): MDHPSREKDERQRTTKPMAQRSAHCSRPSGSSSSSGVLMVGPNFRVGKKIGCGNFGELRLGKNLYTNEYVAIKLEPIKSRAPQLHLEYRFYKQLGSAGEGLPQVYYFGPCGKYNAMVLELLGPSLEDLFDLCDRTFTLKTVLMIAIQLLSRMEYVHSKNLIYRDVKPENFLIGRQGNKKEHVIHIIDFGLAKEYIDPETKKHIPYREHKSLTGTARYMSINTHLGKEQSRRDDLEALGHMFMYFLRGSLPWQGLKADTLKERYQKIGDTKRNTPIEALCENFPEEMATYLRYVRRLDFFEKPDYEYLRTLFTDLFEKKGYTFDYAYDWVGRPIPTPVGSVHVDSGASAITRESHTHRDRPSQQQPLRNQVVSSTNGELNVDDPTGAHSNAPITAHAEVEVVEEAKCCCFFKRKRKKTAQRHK
The target is the same in experiment [19]. Conditions: at 1 µM.
Experiment [20] concerns the target Casein kinase I isoform gamma-2 (Homo sapiens) (UniProt P78368). Conditions: at 0.1 µM.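 Further: values are mean inhibition figures reported as part of the GSK PKIS dataset.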

Chain of Casein kinase I isoform gamma-2 (Homo sapiens) (P78368 whole entry, looked up, canonical isoform): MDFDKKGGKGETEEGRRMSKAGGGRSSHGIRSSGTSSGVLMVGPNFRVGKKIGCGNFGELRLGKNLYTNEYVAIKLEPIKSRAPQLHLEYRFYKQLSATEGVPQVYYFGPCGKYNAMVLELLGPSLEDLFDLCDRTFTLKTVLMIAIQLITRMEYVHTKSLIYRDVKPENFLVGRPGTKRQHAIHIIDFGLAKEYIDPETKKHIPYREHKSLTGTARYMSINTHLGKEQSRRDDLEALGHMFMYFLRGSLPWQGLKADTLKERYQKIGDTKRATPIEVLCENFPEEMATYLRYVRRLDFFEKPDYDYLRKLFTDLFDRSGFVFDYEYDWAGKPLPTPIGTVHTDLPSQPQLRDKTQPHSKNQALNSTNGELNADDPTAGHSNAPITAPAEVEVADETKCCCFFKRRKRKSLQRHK
Chain of Serine/threonine-protein kinase pim-2 (Homo sapiens) (Q9P1W9 whole entry, looked up): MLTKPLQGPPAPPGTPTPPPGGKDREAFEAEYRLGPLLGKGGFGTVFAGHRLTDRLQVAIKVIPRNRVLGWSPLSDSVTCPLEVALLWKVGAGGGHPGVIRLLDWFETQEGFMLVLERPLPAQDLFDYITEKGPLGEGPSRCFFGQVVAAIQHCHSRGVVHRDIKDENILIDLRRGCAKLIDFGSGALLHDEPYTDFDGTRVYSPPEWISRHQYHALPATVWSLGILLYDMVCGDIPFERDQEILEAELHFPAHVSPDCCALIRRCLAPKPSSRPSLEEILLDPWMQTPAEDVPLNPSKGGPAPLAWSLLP
Chain of Casein kinase I isoform alpha (Homo sapiens) (P48729 2-337 limits assumed): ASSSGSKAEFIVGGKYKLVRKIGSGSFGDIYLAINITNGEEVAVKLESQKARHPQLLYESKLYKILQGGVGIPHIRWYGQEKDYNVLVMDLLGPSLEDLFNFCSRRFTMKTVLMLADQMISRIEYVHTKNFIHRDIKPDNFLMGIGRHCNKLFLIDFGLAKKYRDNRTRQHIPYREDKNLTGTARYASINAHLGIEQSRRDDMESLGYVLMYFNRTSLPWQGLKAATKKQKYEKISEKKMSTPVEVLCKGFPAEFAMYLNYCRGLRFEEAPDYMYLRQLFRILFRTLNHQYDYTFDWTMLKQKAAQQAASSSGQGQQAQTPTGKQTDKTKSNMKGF
Chain of Serine/threonine-protein kinase SIK1 (Homo sapiens) (P57059 whole entry): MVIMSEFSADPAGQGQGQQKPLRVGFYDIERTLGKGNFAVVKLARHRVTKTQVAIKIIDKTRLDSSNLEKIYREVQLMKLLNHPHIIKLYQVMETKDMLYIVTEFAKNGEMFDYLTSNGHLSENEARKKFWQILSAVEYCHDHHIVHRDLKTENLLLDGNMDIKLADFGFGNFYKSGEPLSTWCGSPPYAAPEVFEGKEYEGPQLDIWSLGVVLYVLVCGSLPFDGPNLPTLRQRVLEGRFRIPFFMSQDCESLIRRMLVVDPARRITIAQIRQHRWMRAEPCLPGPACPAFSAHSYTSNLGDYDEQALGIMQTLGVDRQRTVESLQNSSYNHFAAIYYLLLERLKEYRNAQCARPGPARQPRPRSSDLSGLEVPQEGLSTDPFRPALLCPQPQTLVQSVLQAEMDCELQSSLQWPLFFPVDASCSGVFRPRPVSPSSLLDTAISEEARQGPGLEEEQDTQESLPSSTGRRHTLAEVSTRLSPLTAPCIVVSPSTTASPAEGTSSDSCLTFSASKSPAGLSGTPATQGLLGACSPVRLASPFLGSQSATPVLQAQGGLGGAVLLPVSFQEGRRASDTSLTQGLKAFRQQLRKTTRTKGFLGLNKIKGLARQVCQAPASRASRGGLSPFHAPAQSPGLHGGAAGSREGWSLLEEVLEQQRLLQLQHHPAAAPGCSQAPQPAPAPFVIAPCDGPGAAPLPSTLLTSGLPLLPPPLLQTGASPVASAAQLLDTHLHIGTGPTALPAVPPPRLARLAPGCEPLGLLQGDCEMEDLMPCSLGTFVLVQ

Take `c1ccc(-c2n[nH]cc2-c2ccnc(-c3ccc(OCCN4CCOCC4)cc3)c2)nc1`: the inhibition is 5.56% in experiment [1]; 5.26% in [2]; 3.99% in [3]; -1.14% in experiment [4]; -0.78% in [5]; 0.04% in experiment [6]. In addition, the inhibition in experiment [7] was -2.45%; in experiment [8], -6.26%; in experiment [9] it was -0.03%; in [10], 1.5%; in experiment [11] it was 1.95%; in experiment [12], -1.9%. Moreover, the inhibition in experiment [13] is -3.08%; in experiment [14], -1.89%; in experiment [15] it was -0.96%; in experiment [16] it was 0.38%; in experiment [17], 1.39%; in experiment [18], -1.07%. For the same compound, the results for the inhibition in [19] and in experiment [20] were -0.62% and -2.46%, respectively.
For the compound `C/C(Nc1ccc(S(N)(=O)=O)cc1)=C1/C(=O)Nc2ccccc21`, the inhibition in [1] is 0.33%; in experiment [2] it was 0.02%; in experiment [3], 1.7%; in [4] it was -0.26%; in [5] it was 1.08%; in [6], -7.25%. For the same compound, the inhibition is -0.38% in experiment [7]; -6.72% in experiment [8]; -0.55% in experiment [9]; 0.77% in [10]; 4.75% in experiment [11]; 0.79% in experiment [12]. The inhibition in experiment [13] is 5.46%; in experiment [14] it was -0.65%; in [15] it was 1.13%; in [16], 2.64%; in experiment [17] it was 8.53%; in experiment [18], -0.74%. For the same compound, the values for the inhibition in experiment [19] and in experiment [20] were 6.33% and 1.03%, respectively.
On to `COc1ccc2ncn(-c3cc(O[C@H](C)c4ccccc4Cl)c(C(N)=O)s3)c2c1`, for which the inhibition in experiment [1] was -2.83%; in experiment [2] it was 0.05%; in [3], 4.48%; in experiment [4] it was 1.58%; in [5] it was 1.26%; in [6], 4.44%. Also, the inhibition in [7] amounted to 11.2%; in experiment [8] it was 2.04%; in experiment [9], 0.17%; in [10] it was 2.41%; in experiment [11], 3.86%; in [12] it was 2.29%. The inhibition in experiment [13] came out at 2.54%; in [14] it was 0.96%; in [15] it was 1.28%; in experiment [16] it was 2.14%; in experiment [17] it was 2.16%; in experiment [18], 0.39%. Besides, the values for the inhibition in [19] and in experiment [20] were -0.54% and -0.05%, respectively.
As for `COc1cc(Nc2ncc3c(C)nc(-c4cccc(C(F)(F)F)c4)n3n2)cc(OC)c1OC`, the inhibition in experiment [1] is 3.02%; in experiment [2] it was 3.42%; in [3] it was 6.73%; in experiment [4] it was 1.19%; in experiment [5] it was 2.92%; in [6] it was 3.9%. Also, the inhibition was 15.9% in experiment [7]; 10.9% in [8]; 13.5% in [9]; 1.64% in [10]; 25.5% in experiment [11]; 4.46% in experiment [12]. The inhibition stood at 9.14% in experiment [13]; 4.53% in experiment [14]; 3.7% in [15]; 7.78% in experiment [16]; 6.02% in [17]; 2.94% in experiment [18]. The results for the inhibition in experiment [19] and in experiment [20] were 4.47% and 2.07%, respectively.
For `CN(C)CCCNc1nccc(-c2c(-c3ccc(F)cc3)nn3cc(C(F)(F)F)ccc23)n1`, the inhibition in experiment [1] was -3.32%; in experiment [2] it was -0.45%; in experiment [3] it was -0.57%; in experiment [4] it was 0.44%; in experiment [5] it was -0.97%; in experiment [6], 3.07%. In addition, the inhibition in experiment [7] is 7.21%; in experiment [8], -1%; in experiment [9], 6.81%; in experiment [10], 0.75%; in experiment [11] it was 4.86%; in [12], 1.45%. The inhibition is -1.19% in experiment [13]; 0.61% in [14]; -2.11% in [15]; 1.35% in experiment [16]; 14.8% in experiment [17]; -2.45% in experiment [18]. The inhibition in experiment [19] was -1.14%; in experiment [20], -3.5%.
`Cc1ccc(NC(=O)c2ccoc2)cc1-c1ccc(C(=O)NCC2CC2)cc1`: the inhibition in experiment [1] is 0.6%; in experiment [2], 0.71%; in experiment [3] it was -0.9%; in experiment [4] it was 0.96%; in experiment [5], 0.83%; in experiment [6] it was 2.51%. For the same compound, the inhibition in experiment [7] is 0.11%; in experiment [8], 5.39%; in experiment [9] it was 5.33%; in [10] it was 0.28%; in experiment [11], 0.72%; in experiment [12] it was 1.46%. Besides, the inhibition was 3.27% in experiment [13]; 0.85% in experiment [14]; 1.22% in [15]; 1.36% in experiment [16]; 1.47% in [17]; 2.78% in experiment [18]. Moreover, the values for the inhibition in experiment [19] and in [20] were 3.5% and 2.62%, respectively.
For `Clc1ccc(CNc2nccc(-c3cnn4ncccc34)n2)cc1`, the inhibition in experiment [1] was 2.14%; in experiment [2] it was 1.78%; in experiment [3], 6.13%; in experiment [4] it was 0.35%; in experiment [5] it was 0.03%; in [6], 0.93%. Besides, the inhibition in experiment [7] is 1.65%; in [8], 4.14%; in experiment [9] it was 0.45%; in [10], 0.1%; in experiment [11] it was 2.91%; in [12], 0.5%. The inhibition was -0.65% in [13]; 0.23% in [14]; -1.43% in experiment [15]; 2.75% in experiment [16]; 16.9% in experiment [17]; 0.12% in [18]. The inhibition in experiment [19] turned out to be 7.72%; in experiment [20] it was 1.44%.

What is called inhibition is the drop in the measured response relative to a control, in per cent.

(Values after ChEMBL document CHEMBL1961873, “Compounds: GSK PKIS; Assays: Nanosyn kinase panel” (2012).)
